Compounds without any hit were thinned out: in the full panel of roughly 83,000, 20% have a hit.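 In brief: 96-well plates, 48 h treatment, single concentration, percent growth endpoint.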 The source made the active and inactive calls. The calls were made as follows: active = growth percent below 10; inactive = the rest.
What follows are molecules tested on KM12 colon (assay: NCI-60 one-dose screen, 48 h (100 = growth as untreated, 0 = no growth, -100 = all killed)). Details: 10 µM unless noted.
With `O=c1c2cc(Br)cc(Br)c2nc(-c2ccc(Cl)cc2)n1/N=C\c1ccccc1F` the growth was 72.2% (inactive).
`O=C(O)CSc1ccc(NCc2oc(CO)cc(=O)c2O)cc1` was tested, and the growth was 100% (inactive).
`O=C(c1ccccc1)C1OC1C(=O)c1ccccc1` (centres undefined) was tested, and the growth was 55.5% (inactive).
With `CS(=O)(=O)c1ccc(C(=O)Nc2ccc(Cl)c(-c3ccccn3)c2)c(Cl)c1` the growth was 13.7% (inactive).
With `COc1ccccc1/C=N\Nc1ccc([N+](=O)[O-])cn1` the growth was 106% (inactive).
In the case of `CCN1C(=O)N(CC)C2C1N=C(SC)N2/N=C/C=C/c1ccccc1OC` (centres undefined), the growth is reported as 4.92% (active).
With `O=C(c1ccccc1)C(CCc1ccccn1)CCc1ccccn1` the growth was 109% (inactive).
In the case of `C=C[C@H]1CCC/C=C/[C@@H]2C[C@H](O)C[C@H]2[C@H](O)/C=C/C(=O)O1`, the growth is reported as -59.2% (active).
For `CCN1C(=O)N(CC)C2C1NC(=O)N2/N=C/C=C/c1ccccc1` (centres undefined), the growth was 23.4% (inactive).
`O=[N+]([O-])c1ccc(N/N=C/c2ccccc2O)nc1` was tested, and the growth was 27% (inactive).
With `C#CCNc1nc(NCCNC(=O)CCl)nc(N(C)CCCCc2ccccc2)n1` the growth was 99.1% (inactive).
`O=S1(=O)NCCCN1CCNc1nccc(-c2c(-c3cccc(O)c3)nc3sccn23)n1` was tested, and the growth was 102% (inactive).
In the case of `OC(CCCCCCCCC(O)CN1CCc2ccccc2C1)CN1CCc2ccccc2C1` (centres undefined), the growth is reported as 106% (inactive).
For `CCCCCCCCCCCCNC(=O)N[C@H](C(=O)N[C@H]1/C=C/CCNC(=O)/C=C/[C@H](C)NC1=O)C(C)C`, the growth was -62.4% (active).
`COc1ccccc1-[n+]1cc(-c2ccc(-c3ccccc3)cc2)n2c1CCCCC2` was tested, and the growth was 4.15% (active).
With `O=C(CCl)N1c2ccccc2Oc2ccc3ccccc3c21` the growth was 17.3% (inactive).
`C=C(c1ccc(C(=O)NCCCn2ccnc2)cc1)c1cc2c(cc1C)C(C)(C)CCC2(C)C` was tested, and the growth was 24.5% (inactive).
`COc1cc(CN2CCC(N3CCCC3=O)c3ccccc32)cc(OC)c1OC` (centres undefined) was tested, and the growth was 97.1% (inactive).
`CC(=O)Nc1ccc(/C=N/N2CCCCCC2)cc1` was tested, and the growth was 97.8% (inactive).
With `CCCCc1nc(Cl)c(C2CC(c3ccc(S(N)(=O)=O)cc3)=NN2c2cc(Cl)cc(Cl)c2)[nH]1` (centres undefined) the growth was 32.1% (inactive).
For `O=C1NN(C(=O)c2ccccc2)C(c2ccc(Cl)c(Cl)c2)=C/C1=C\c1ccccc1[N+](=O)[O-]`, the growth was 4.6% [6.75 µM] (active).
With `O=C(NNC(=O)c1cccc(Cl)c1)c1ccccc1` the growth was 111% (inactive).
For `Cc1c(C(N)=O)sc2ncn(CC(=O)NN=C3CCCCC3)c(=O)c12`, the growth was 115% (inactive).
With `Clc1cc(Cl)cc(-c2cnc3nonc3n2)c1` the growth was 90% (inactive).
For `CCOC(=O)Cn1c(-c2nonc2NC(=O)c2ccccc2F)nc2ccccc21`, the growth was 41.1% (inactive).
For `COc1ccc(C(=O)O)cc1.[Ag]`, the growth was 87% (inactive).
For `COc1cccc(C2C(C#N)=C(N)Oc3cc4c(cc32)OCO4)c1` (centres undefined), the growth was 0.487% (active).
With `C=CCOC(=O)C1=C(C)NC2=C(C(=O)CCC2)C1c1ccc(F)cc1` (centres undefined) the growth was 93.8% (inactive).
With `COc1cc(CN(c2ccc(C)cc2)C2OC(=O)c3ccccc32)cc(OC)c1OC` (centres undefined) the growth was 17.1% (inactive).
`CN1C(=O)C(C(=O)/C=C/c2ccccc2C(=O)O)C(=O)N(C)C1=O` was tested, and the growth was 104% (inactive).
For `CC1(C)OC2OC3C(CN)OC(c4ccccc4)OC3C2O1` (centres undefined), the growth was 104% (inactive).
For `O=S(=O)(Cc1ccc(Cl)cc1Cl)c1ccc(Cl)cc1`, the growth was 33.6% (inactive).
`COC(=O)OC1C(O[C@H]2C[C@H]3[C@@H]4CC=C5C[C@@H](O)CC[C@]5(C)[C@H]4CC[C@]3(C)[C@H]2[C@H](C)C(=O)CCC(C)C)OCC(O)C1OC1OCC(O)C(O)C1OC(=O)c1ccc(OC)cc1` (some centres undefined) was tested, and the growth was 39.2% (inactive).
In the case of `CC(C)c1ccc2c(c1)CCC1C2CCCC1(C)NCc1ccccc1` (centres undefined), the growth is reported as 23.1% (inactive).
`CC(=O)C1CCC2C3CC(C)=C4CC(O)CCC4(C)C3CCC12C` (centres undefined) was tested, and the growth was 109% (inactive).
`CC(CN1CCN(CC(C)Nc2ccnc3cc(Cl)ccc23)CC1)Nc1ccnc2cc(Cl)ccc12` (centres undefined) was tested, and the growth was 19.8% (inactive).
For `C=CCOC(=O)C1=C(C)NC2=C(C(=O)CC(C)(C)C2)C1c1ccc(OC)cc1` (centres undefined), the growth was 94.8% (inactive).
In the case of `CCCCCCCC/C=C/CCCCCCCC1=NC(C)(C)CN1c1ccccc1`, the growth is reported as 105% (inactive).
In the case of `COc1ccc2c(c1)N(Cc1ccc(Cl)cc1)CCC2N1CCCC1=O` (centres undefined), the growth is reported as 50.4% (inactive).

— PubChem BioAssay (NCI)
